# Screens: PubChem BioAssay, National Center for Advancing Translational Sciences (NCATS)
# HepG2 tox – kills HepG2 cells in TGF-b inhibitor counter-screen. 410,000 compounds, 0.76% hits. HepG2 CAGA-GFP viability, ATP luminescence, 18 h. Potency, µM (highest dose often 46.1 µM), without a hit: top-dose activity change, negative = cytotoxicity, hits mostly cytotoxic; further: potency means the concentration at half of the fitted maximal effect
#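 HepG2 CAGA-GFP cells (1000/well, DMEM with 1% FBS) received compound, then TGF-beta at 500 pg/mL final, and were incubated 18 hours at 37 degrees C. Viability was read by CellTiter-Glo luminescence. Media-only wells were set as complete cell-killing and DMSO as no toxicity.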
# S-ASM inh – human S-ASM enzyme inhibition | Potency, µM (highest dose often 57.5 µM), for the others: at the highest dose activity change, negative = inhibition, most hits filed as inhibitors | 340,000 compounds, 0.006% hits | P17405 | placental ASM, HMU-PC fluorogenic substrate, 60 min; further: potency means the concentration at half of the fitted maximal effect
# Target sequence (P17405 47-631 limits assumed): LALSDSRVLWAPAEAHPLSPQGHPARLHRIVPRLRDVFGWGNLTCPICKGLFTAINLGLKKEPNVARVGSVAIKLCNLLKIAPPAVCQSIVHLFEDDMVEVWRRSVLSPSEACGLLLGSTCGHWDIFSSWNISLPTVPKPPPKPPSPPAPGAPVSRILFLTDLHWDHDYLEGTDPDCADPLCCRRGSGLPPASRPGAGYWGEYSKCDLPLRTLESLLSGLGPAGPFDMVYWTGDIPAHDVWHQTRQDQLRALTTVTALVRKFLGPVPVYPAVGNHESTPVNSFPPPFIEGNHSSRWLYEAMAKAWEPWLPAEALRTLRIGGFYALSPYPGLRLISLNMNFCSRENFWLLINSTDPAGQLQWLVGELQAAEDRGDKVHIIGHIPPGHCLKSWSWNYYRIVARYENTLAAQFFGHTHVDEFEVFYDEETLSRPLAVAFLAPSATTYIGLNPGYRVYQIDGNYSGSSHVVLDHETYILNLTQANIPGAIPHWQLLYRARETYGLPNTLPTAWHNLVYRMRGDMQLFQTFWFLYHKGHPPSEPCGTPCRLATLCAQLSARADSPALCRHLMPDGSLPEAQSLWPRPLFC
#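 HMU-PC0 cleavage (9 uM final) by human placental ASM, 60 min at 37 °C following 10 min compound exposure at RT; stopped at pH 10, fluorescence Ex 386/Em 447 nm.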
# IL1B secr inh – blocks inflammasome-driven IL-1 beta release | THP-1 LPS/ATP IL-1B secretion, AlphaLISA, 16 h; hits give low values | activity change, % at 57.5 µM | 360,000 compounds, 4.7% hits | AID 743279; in the data active means activity change below about -50%; inconclusive means mostly about -30% to -49%; further: on the % scale 0 is the no-effect control and ±100 the full control effect
#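 THP-1 cells pretreated 1 hr with compounds (up to 57.5 uM final), then stimulated with LPS (250 ng/mL final) plus ATP (1.25 mM final); secreted IL-1B measured by AlphaLISA after 16 hr, decreased signal indicating inhibition.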
# TGFb SMAD3 inh – blocks TGF-b signaling; HepG2 CAGA-GFP TGF-b/SMAD3 reporter, GFP fluorescence, 18 h; TGF-beta stimulated, 500 pg/mL final; Potency, µM (doses to about 46.1 µM), for inactives: at the top dose activity, negative = inhibition, most hits filed as inhibitors; 410,000 compounds, 1.2% hits; AID 588855; further: potency means the concentration at half of the fitted maximal effect; on the % scale 0 is the no-effect control and ±100 the full control effect; nearly all actives have a fitted effect of over 65% in size
#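 Inhibition was scored as loss of TGF-beta-induced (500 pg/mL final, 18 hours, 37 degrees C) GFP in HEPG2 cells carrying a CAGA-GFP reporter, in DMEM with 1% FBS. Well GFP was summed per cell; Activity was normalised to unstimulated and stimulated DMSO wells, then concentration-response fitting.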
# TDP1 cell CPT – growth inhibition of DT40 Tdp1-/-;hTDP1 cells with camptothecin (screen for TDP1 inhibitors) | chicken DT40 Tdp1-/-;hTDP1 cells + 20 nM CPT, ATP luminescence, 48 h | Potency, µM (titrated, usually from 46.2 µM), for inactives: top-dose activity change, negative = growth inhibition, usual class: inhibitors | 420,000 compounds, 12% hits | AID 686979; further: potency means the concentration at half of the fitted maximal effect; on the % scale 0 is the no-effect control and ±100 the full control effect; nearly all actives have a fitted effect of over 55% in size
#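 Chicken DT40 Tdp1-/- cells stably complemented with human TDP1 were seeded at 400 cells/well in medium containing 20 nM camptothecin, exposed to pin-transferred compounds, and grown at 37 °C for at least 48 hr. Viability was read as ATP luminescence.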
# DT40 TDP1 no CPT – qHTS for Inhibitors of human tyrosyl-DNA phosphodiesterase 1 (TDP1): qHTS in cells in absence of CPT | DT40 Tdp1-/- hTDP1 cells, no CPT, ATP luminescence, 48 h | Potency, µM (top dose mostly 46.2 µM), for the others: at the highest dose activity change, negative = growth inhibition, actives largely listed as inhibitors | 420,000 compounds, 15% hits; further: potency means the concentration at half of the fitted maximal effect; on the % scale 0 is the no-effect control and ±100 the full control effect; nearly all actives have a fitted effect of over 55% in size
#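 Cells were dispensed at 400 per well, compounds added by pin tool, plates incubated ≥48 hr at 37 °C, then CellTiter-Glo added for 30 min at room temperature before luminescence reading. Line: DT40 Tdp1-/- complemented with hTDP1; camptothecin omitted.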
# The depositor's hits bear a star; ? = inconclusive; . = no result shown. Sampled rows, rich in hits. Any-hit rate of the full collection: about 19%. Unless noted, the call rests on the fitted dose curve; in most records, active means well fitted curve in the direction sought with a large enough effect; inconclusive means small, poorly fitted or top-dose-only effect, or another doubt; inactive means no such curve, though single readings can be large; an effect the other way counts as inactive or inconclusive.
SMILES,HepG2 tox,S-ASM inh,IL1B secr inh,TGFb SMAD3 inh,TDP1 cell CPT,DT40 TDP1 no CPT
O=C(N/N=C1\CCc2ccccc21)c1ccncc1,-9%,2%,-5,1%,3%,-30%
CC1CN(S(=O)(=O)c2cccc(-c3csc(-c4ccccc4)n3)c2)CC(C)O1 (stereo unspecified),-3%,-1%,-6,-29%,?,26µM*
CN1CCN(C(=O)c2cc3c(c(-c4cccc(C#CC(C)(C)O)c4)n2)[C@@H](CCO)N(S(=O)C(C)(C)C)C3)CC1 (stereo partly specified),4%,.,51,4%,-4%,-16%
CCC(=O)N(CC(=O)Nc1sc(C)c(C)c1C(N)=O)Cc1ccc(F)cc1,-4%,-3%,8,-19%,21µM*,15µM*
COc1ccc(C)cc1NC(=O)CN1C(=O)COc2ccc(C)cc21,-8%,-5%,-5,44%,0%,0%
CCC1Cc2c(nc(N)c3c(N)nc(N4CCCCC4)c(C#N)c23)O1 (stereo unspecified),2%,375%,.,?,0%,?
Cc1c(C2CCN(CCc3ccccc3)CC2)noc1-c1ccc(Cl)cc1,.,.,.,.,12µM*,9.2µM*
Cc1ccnc(NC(=O)c2ccc(S(=O)(=O)N3CCCCCC3)cc2)c1,2.2µM*,-1%,-13,-23%,-23%,?
CCc1nccn1C(=O)c1cnn2c(C(F)F)cc(-c3ccc(C)cc3)nc12,-59%,42%,.,?,21µM*,15µM*
Cc1ccccc1CN1C(=O)c2ccccc2S(=O)c2ccc(C(=O)NCc3ccc4c(c3)OCO4)cc21 (stereo unspecified),-18%,.,.,0%,6%,0%
COc1ccc(C2CC(=O)C(C3NCCc4ccccc43)=C(O)C2n2cncn2)cc1 (stereo unspecified),-25%,3%,0,-1%,13%,15%
COc1ccc(-c2cc(=S)ss2)cc1,.,.,.,.,19µM*,?
CN(CC(=O)Nc1cccc(F)c1)C(=O)/C=C/c1cc(Br)ccc1OC(F)F,-4%,-4%,-29,-28%,4.6µM*,5.8µM*
O=C(CS(=O)(=O)c1cccc2nsnc12)N1CCN(c2ccc(F)cc2)CC1,4%,.,.,13%,-28%,?
Cc1cccc(CNC(=O)c2ccc3nc(-c4ccccc4)c(-c4ccccc4)nc3c2)c1,3%,.,.,-2%,21µM*,?
COc1ccc(CNc2nc(-c3ccco3)nn2C(=O)CC(C)C)cc1,0%,.,.,-22%,-23%,-13%
Cc1csc(NC(=O)CSc2nnc(-c3ccoc3C)o2)n1,-3%,4%,3,-4%,?,?
CC(C)c1nc2ccc(C(=O)NCCCN3CCN(c4ccc(F)cc4)CC3)cc2o1,-28%,.,.,?,?,?
CC(C)c1ccc(C(C)NCCS(=O)(=O)c2ccc(Cl)cc2)cc1 (stereo unspecified),-31%,2%,-77*,?,21µM*,12µM*
O=C(O)c1ccc(-c2nnc(-c3cccc(Br)c3)o2)cc1,-9%,5%,16,-2%,-23%,-29%
CCc1ccc(NC(=O)NCCc2c(C)nn(C)c2C)cc1,3%,.,.,1%,-5%,?
CC(=O)Cc1nsc(NC(=O)c2ccco2)n1,-7%,1%,-5,-4%,-16%,?
COc1ccccc1N1C(=O)C2C(C(=O)c3ccccc3)=NN(c3ccccc3OC)C2C1=O (stereo unspecified),0%,-10%,16,14%,5%,1%
CCCCCCCCN1C(=O)[C@H](CC(=O)N2CCC(c3ccccc3)CC2)C[C@@]2(C(=O)OC)CC(C)(C)CC=C12,.,.,-16,.,?,16µM*
